According to PubChem BioAssay AID2069 (Sanford-Burnham Center for Chemical Genomics, 2009):
Among all 1,200 compounds or so, about 210 (18%) were called active. These entries were drawn from the full list. Unmarked numbers belong to inactive results. No stated cut-off is given here; in the data, active means inhibition above about 30%; inactive means the rest.

Test: fluorescence readout artefact check – biochemical, HTRF, uHTS, artefact control for SUMOylation inhibitor project, confirmation (AID 2069)
Conditions: HTRF interference counterscreen, at 35 µM, active compounds read high

| SMILES | inhibition |
| --- | --- |
| COc1cccc2c(SCC(=O)N/N=C/c3ccc(O)cc3O)cc(C)nc12 | 15.7% |
| Nc1ccc2nc(-c3ccc(-c4nc5ccc(N)cc5[nH]4)cc3)[nH]c2c1 | 25.4% |
| O=C(CSc1nnc(SCc2ccccc2)s1)N/N=C/C=C\c1ccco1 | 3.25% |
| COc1ccccc1C(=O)Nc1ccc(-c2nnn(CC(=O)NCc3ccco3)n2)cc1 | 13.7% |
| COc1cc(C2c3c(oc4ccccc4c3=O)C(=O)N2c2nccs2)ccc1O (stereo unspecified) | 7.95% |
| CCOC(=O)c1c2ccc(OCC(=O)NN)cc2n2ccccc12 | 29.6% |
| NC1=NC(c2ccc(Cl)cc2)N(c2ccc(S(N)(=O)=O)cc2)C(N)=N1 (stereo unspecified) | 6.2% |
| Cc1ccc(CSc2nnc(SCC(=O)N/N=C/c3c[nH]c4ccccc34)s2)cc1 | -3.9% |
| Cn1nccc1NC(=O)Nc1cccc(Br)c1 | 46.4% (active) |
| Cc1ccc2oc(-c3ccc(C)c(NC(=O)Cc4cccs4)c3)nc2c1 | 22.6% |
| COc1ccc(-c2ccnc3nc(/N=C/N(C)C)nn23)cc1 | 44.7% (active) |
| Cc1ccc(NC(=O)CN2C(=O)S/C(=C\c3cc(Cl)c(OCC(=O)O)c(Cl)c3)C2=O)cc1 | 19.7% |
| CCOC(=O)c1c(NC(=O)C2C3C=CC(CC3)C2C(=O)O)sc(C)c1CC (stereo unspecified) | 0.4% |
| COc1cc(/C=C2\C(=O)N(CCC#N)N=C2C)c(Br)cc1OC(C)C | -5.4% |
| O=C(NNc1cc(N2CCCC2)nc(N2CCCC2)n1)c1ccc([N+](=O)[O-])cc1 | -2.1% |
| Cc1ccccc1Nc1cc2ccccc2c(=O)[nH]1 | 25.8% |
| O=C1CC(c2ccco2)CC(O)=C1C=Nc1cc(Cl)ccc1O (stereo unspecified) | -2.5% |
| Cc1nn2cc(-c3ccccc3)nc2[nH]c1=O | 62.4% (active) |
| O=[N+]([O-])c1c(NCCO)cc(N2CCC3(CC2)OCCO3)c2nonc12 | -10.3% |
| Cc1cc(C(=O)N/N=C/c2ccc(-c3ccc(C)c(Cl)c3)o2)n[nH]1 | 4.9% |
| CCCC(=O)Nc1ccc2oc(-c3cncc(Br)c3)nc2c1 | 19.6% |
| Cc1ccc2c(SCC(=O)NCc3ccco3)nc(-c3ccc(F)cc3)nc2c1 | -4.7% |
| CC(C)C(=O)Nc1cccc(C(=O)NCc2ccc3c(c2)OCO3)c1 | -4.7% |

| SMILES | inhibition |
| --- | --- |
| Cc1cc(=O)n2[nH]c(N)c(N=Nc3ccccc3)c2n1 | -13.8% |
| CC(=O)Nc1ccc(-c2nc3ccc(NC(C)=O)cc3o2)cc1 | 40.8% (active) |
| Cc1cc(C)cc(NC(=S)Nc2cccc3ccccc23)c1 | -13.7% |
| COc1ccc2cc3c(N)nn(C(=O)Cc4ccc(Cl)cc4)c3nc2c1 | 23.9% |
| Cc1ccc(C2=NN(C(=O)CCC(=O)O)C(c3cn(-c4ccccc4)nc3-c3ccc(C)cc3)C2)cc1 (stereo unspecified) | 23.6% |
| O=C(Nc1cccnc1)c1cc2cc(Br)ccc2oc1=O | -1.65% |
| COc1ccc(-n2nc3cc(C)c(N)c(Br)c3n2)cc1 | -14.3% |
| O=C1C(NS(=O)(=O)c2cccs2)=C(N2CCN(c3cccc(C(F)(F)F)c3)CC2)C(=O)c2ccccc21 | -7.25% |
| Cc1ccccc1S(=O)(=O)Nc1nc2ccccc2nc1N1CCc2ccccc2C1 | -3.1% |
| Fc1cccc(Cl)c1C1Nc2cccc3cccc(c23)N1 | -14.8% |
| C=CCN1C(=O)N(CC=C)c2cccc3cccc1c23 | -6.45% |
| CCN(CC)C(=O)c1sc2nc(-c3ccncc3)[nH]c(=O)c2c1C | 47.2% (active) |
| Cc1oc2c(c(C)cc3oc(=O)c(CC(=O)NCC(=O)NCC(=O)NCC(C)O)c(C)c32)c1C (stereo unspecified) | 47.8% (active) |
| Cc1[nH][nH]c(=O)c1C(c1ccc(-c2ccc(C(=O)O)cc2)o1)c1c(C)[nH][nH]c1=O | 0.5% |
| CN(C(=S)Nc1cccnc1)c1ccc(O)cc1 | 5.3% |
| CCN(CC)C(=O)COc1ccc2oc(-c3ccco3)cc(=O)c2c1 | 43.6% (active) |
| O=C(Nc1ccc2oc(-c3cccc4ccccc34)nc2c1)c1ncn[nH]1 | 16.2% |
| Nc1ncnc2c1ncn2C1OC(COP(=O)(O)O)C(O)C1O (stereo unspecified) | -7% |
| CCCc1cc(=O)oc2cc(OCC(=O)Nc3ccc(S(N)(=O)=O)cc3)ccc12 | 21.4% |
| CCN(CC)Cc1c(O)ccc2c(=O)c(Oc3ccccc3OC)coc12 | 42.6% (active) |
| CC(=O)Nc1ccc(S(=O)(=O)Nc2cccn(Cc3ccc(C)cc3)c2=O)cc1 | 1.85% |
| CC1=NN(c2ccccc2)C(=O)/C1=C/c1ccc(Cl)cc1 | -10.2% |
| O=C1C=C(Nc2ccccc2)c2ccccc2C1=O | -24.5% |

| SMILES | inhibition |
| --- | --- |
| Cc1c(CC(=O)N2CCN(C(=O)C3COc4ccccc4O3)CC2)c(=O)oc2c(C)c(O)ccc12 (stereo unspecified) | 66.6% (active) |
| c1cc(Nc2ncnc3sc4c(c23)CCC4)ccn1 | 42.9% (active) |
| O=C(N/N=C/c1ccc(N2CCOCC2)cc1)c1ccccc1NS(=O)(=O)c1cccs1 | 24.1% |
| Oc1ccc2ccccc2c1C=Nc1ccc(Cl)cn1 | 37.1% (active) |
| C=C(C)[C@@H]1CC[C@]2(C(=O)O)CC[C@]3(C)[C@H](CC[C@@H]4[C@@]5(C)CC[C@H](O)C(C)(C)[C@@H]5CC[C@]43C)[C@@H]12 | 5.35% |
| Fc1ccc(-c2ccnc3nc(N4CCOCC4)nn23)cc1 | 32.5% (active) |
| CN(C)CCNS(=O)(=O)c1ccc2c3c(cccc13)C(=O)N2 | 60.6% (active) |
| C/C(=N\NC(=O)c1cc(O)cc(O)c1)c1ccc(NC(=O)Cc2ccccc2)cc1 | 25.6% |
| CC1=CC(C)(C)N2C(=O)C(=Nc3ccc(O)cc3)c3cccc1c32 | -3.6% |
| O=C(Nc1ccc2oc(=O)ccc2c1)c1ccc(-c2cccc(Cl)c2)o1 | 12.1% |
| O=C(NCc1ccccc1)Nc1cccn(Cc2ccccc2Cl)c1=O | 1.3% |
| CC(=O)NC1C(=O)N(CCN2CCOCC2)c2ccc(Cl)cc21 (stereo unspecified) | 25.8% |
| NS(=O)(=O)c1ccc(-c2ccc(/C=C3\NC(=S)NC3=O)o2)cc1 | -17.4% |
| Cc1nnc(Sc2cc(NCCCO)c([N+](=O)[O-])c3nonc23)s1 | -3.2% |
| Cc1ccc(NC(=S)Nc2cccc3ccccc23)cc1F | -5.85% |
| Cc1c(N=C2C=CC(=O)c3ccccc32)c(=O)n(-c2ccccc2)n1C | -29.4% |
| Cc1ccc(C2C(C#N)=C(N)N(c3cccnc3)C3=C2C(=O)CCC3)s1 (stereo unspecified) | 10.7% |
| O=c1c2ccccc2oc2cc(NCCCN3CCOCC3)ccc12 | 57.9% (active) |
| O=C1NNC(c2ccccc2)=N/C1=C\c1ccccc1Cl | -7.9% |
| COCCCn1c(C(=O)N2CCOCC2)cc2c(=O)n3ccccc3nc21 | 52.1% (active) |
| Cc1ccc(-c2[nH]c(-c3ccc(C(=O)O)cc3)nc2-c2ccccc2)cc1 | 43.1% (active) |
| O=c1c2ccccc2nc(COc2ccccc2)n1/N=C/c1cc([N+](=O)[O-])ccc1O | -7.1% |
| COc1ccccc1/C=C/C=c1\sc2nc(=O)c(Cc3ccccc3)nn2c1=O | 0.1% |

| SMILES | inhibition |
| --- | --- |
| COc1cccc(/C=C2/SC(=S)N(CC(=O)NNC(=O)c3ccccc3O)C2=O)c1 | -13% |
| COc1ccc(S(=O)(=O)C(C#N)c2nc3ccccc3nc2N2CCC(C)CC2)cc1 (stereo unspecified) | -6% |
| O=C(NCCc1csc(-c2ccccc2)n1)c1c(F)cccc1Cl | -9.35% |
| CC(=O)NC1C(=O)N(CCN2CCOCC2)c2ccc(F)cc21 (stereo unspecified) | 28.6% |
| O=C(O)/C=C/C(=O)Nc1ccc(O)cc1 | -0.1% |
| O=C1CC(c2ccco2)CC(O)=C1C=Nc1cc(Cl)ccc1Cl (stereo unspecified) | 1.35% |
| CCc1ccc2nc(NC(=O)c3ccc4c(=O)[nH]c(CN5CCOCC5)nc4c3)sc2c1 | 29.9% |
| CN(CCO)c1nc(N)c2c(N)nc3c(c2c1C#N)CC(=O)N3C1CCCC1 | 43.9% (active) |
| C/C(CCc1ccco1)=N\NC(=O)CNc1cccc2ccccc12 | 22.1% |
| Cc1[nH][nH]c(=O)c1C(c1c(C)[nH][nH]c1=O)c1cn(Cc2ccc(F)cc2)c2ccccc12 | -43.9% |
| Cc1cc(/C=C2\C(=O)NN(c3ccccc3)C2=O)c(C)n1-c1ccccc1O | -1.5% |
| CCOc1cccc(CNc2ccc(O)cc2)c1OCc1ccc(Cl)cc1Cl | 17.7% |
| CCN(CC)S(=O)(=O)c1ccc(C)c(NC(=O)CSc2ncc(C(F)(F)F)cc2Cl)c1 | -6.95% |
| NNc1nc2c(Cl)ccc(Cl)c2s1 | -0.55% |
| O=C(Nc1ccc(F)cc1)C(=O)c1c(O)[nH]c2ccc([N+](=O)[O-])cc12 | -2.85% |
| CCc1cc(=O)oc2c3c(cc(OCC(=O)NCCCCCC(=O)O)c12)OC(C)(C)CC3 | 29.8% |
| Cc1ccc(/C=C2\SC(=S)N(c3cccnc3)C2=O)o1 | 4.85% |
| OCCNC(=S)Nc1ccc2nsnc2c1 | 10.1% |
| CC(=O)c1ccc2cccc3c2c1N=CN3C | -3.4% |
| O=C(NC1(O)C(=O)c2ccccc2C1=O)c1ccc(C(F)(F)F)cc1 | 56.5% (active) |
| Oc1ccc(C2Nc3cccc4cccc(c34)N2)c(O)c1 | -3.25% |
| Nc1cccc2cnccc12 | 3.2% |
